# Screening results from PubChem.
# Rows were chosen to be rich in hits. Some 1.2% of all compounds tested hit in one or more screens of this group.
# Y pestis TopoI: blocks Yersinia pestis topoisomerase I activity; Y. pestis Topo-I cleavage product accumulation, plate reader; activity, % at 10 µM; AID 504884; actives 0.064% (n = 360,000); in the data active = activity above about 50%, passing the limit was not always enough; inconclusive = no clear call, values can overlap the other calls
# FadD28 FP inh: blocks FadD28 binding to the bisubstrate probe | fluorescence polarization | inhibition, % at 12.5 µM | actives 0.22% (n = 360,000); in the data active = inhibition above about 8.5%, passing the limit was not always enough; inconclusive = no clear call, values can overlap the other calls
# PfHsp40 yeast: restores yeast growth despite PfHsp40 toxicity; growth rescue, % at 12.5 µM; S. cerevisiae expressing PfHsp40, growth rescue, ATP luminescence; AID 504582; actives 0.68% (n = 340,000); in the data active = growth rescue above about 28%, passing the limit was not always enough; inconclusive = no clear call, values can overlap the other calls;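 also: yeast W303a lacking pdr1 and pdr3 grown in galactose medium; growth measured after three days at 30 °C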
# BioA inh: inhibitors of Mycobacterium tuberculosis BioA enzyme; purified M. tuberculosis BioA enzyme, plate reader; actives 0.096% (n = 360,000); AID 602481; inhibition, % at 9.99 µM; in the data active = inhibition above about 40%; inconclusive = no clear call, values can overlap the other calls
# PrP 5UTR inh: suppresses PrP 5' UTR mRNA reporter expression; AID 488862; actives 0.35% (n = 340,000); cell-based PrP 5' UTR mRNA reporter, plate reader; inhibition, % (concentration not given with the values); in the data active = inhibition above about 52%; also: 0 = median of the neutral control wells
# TcdB inh: inhibitors of Clostridioides difficile toxin B glycohydrolase. inhibition, % at 9.99 µM. actives 0.24% (n = 350,000). P18177. TcdB glycohydrolase enzymatic assay, plate reader; in the data active = inhibition above about 10%
# Target sequence (P18177 whole entry, looked up): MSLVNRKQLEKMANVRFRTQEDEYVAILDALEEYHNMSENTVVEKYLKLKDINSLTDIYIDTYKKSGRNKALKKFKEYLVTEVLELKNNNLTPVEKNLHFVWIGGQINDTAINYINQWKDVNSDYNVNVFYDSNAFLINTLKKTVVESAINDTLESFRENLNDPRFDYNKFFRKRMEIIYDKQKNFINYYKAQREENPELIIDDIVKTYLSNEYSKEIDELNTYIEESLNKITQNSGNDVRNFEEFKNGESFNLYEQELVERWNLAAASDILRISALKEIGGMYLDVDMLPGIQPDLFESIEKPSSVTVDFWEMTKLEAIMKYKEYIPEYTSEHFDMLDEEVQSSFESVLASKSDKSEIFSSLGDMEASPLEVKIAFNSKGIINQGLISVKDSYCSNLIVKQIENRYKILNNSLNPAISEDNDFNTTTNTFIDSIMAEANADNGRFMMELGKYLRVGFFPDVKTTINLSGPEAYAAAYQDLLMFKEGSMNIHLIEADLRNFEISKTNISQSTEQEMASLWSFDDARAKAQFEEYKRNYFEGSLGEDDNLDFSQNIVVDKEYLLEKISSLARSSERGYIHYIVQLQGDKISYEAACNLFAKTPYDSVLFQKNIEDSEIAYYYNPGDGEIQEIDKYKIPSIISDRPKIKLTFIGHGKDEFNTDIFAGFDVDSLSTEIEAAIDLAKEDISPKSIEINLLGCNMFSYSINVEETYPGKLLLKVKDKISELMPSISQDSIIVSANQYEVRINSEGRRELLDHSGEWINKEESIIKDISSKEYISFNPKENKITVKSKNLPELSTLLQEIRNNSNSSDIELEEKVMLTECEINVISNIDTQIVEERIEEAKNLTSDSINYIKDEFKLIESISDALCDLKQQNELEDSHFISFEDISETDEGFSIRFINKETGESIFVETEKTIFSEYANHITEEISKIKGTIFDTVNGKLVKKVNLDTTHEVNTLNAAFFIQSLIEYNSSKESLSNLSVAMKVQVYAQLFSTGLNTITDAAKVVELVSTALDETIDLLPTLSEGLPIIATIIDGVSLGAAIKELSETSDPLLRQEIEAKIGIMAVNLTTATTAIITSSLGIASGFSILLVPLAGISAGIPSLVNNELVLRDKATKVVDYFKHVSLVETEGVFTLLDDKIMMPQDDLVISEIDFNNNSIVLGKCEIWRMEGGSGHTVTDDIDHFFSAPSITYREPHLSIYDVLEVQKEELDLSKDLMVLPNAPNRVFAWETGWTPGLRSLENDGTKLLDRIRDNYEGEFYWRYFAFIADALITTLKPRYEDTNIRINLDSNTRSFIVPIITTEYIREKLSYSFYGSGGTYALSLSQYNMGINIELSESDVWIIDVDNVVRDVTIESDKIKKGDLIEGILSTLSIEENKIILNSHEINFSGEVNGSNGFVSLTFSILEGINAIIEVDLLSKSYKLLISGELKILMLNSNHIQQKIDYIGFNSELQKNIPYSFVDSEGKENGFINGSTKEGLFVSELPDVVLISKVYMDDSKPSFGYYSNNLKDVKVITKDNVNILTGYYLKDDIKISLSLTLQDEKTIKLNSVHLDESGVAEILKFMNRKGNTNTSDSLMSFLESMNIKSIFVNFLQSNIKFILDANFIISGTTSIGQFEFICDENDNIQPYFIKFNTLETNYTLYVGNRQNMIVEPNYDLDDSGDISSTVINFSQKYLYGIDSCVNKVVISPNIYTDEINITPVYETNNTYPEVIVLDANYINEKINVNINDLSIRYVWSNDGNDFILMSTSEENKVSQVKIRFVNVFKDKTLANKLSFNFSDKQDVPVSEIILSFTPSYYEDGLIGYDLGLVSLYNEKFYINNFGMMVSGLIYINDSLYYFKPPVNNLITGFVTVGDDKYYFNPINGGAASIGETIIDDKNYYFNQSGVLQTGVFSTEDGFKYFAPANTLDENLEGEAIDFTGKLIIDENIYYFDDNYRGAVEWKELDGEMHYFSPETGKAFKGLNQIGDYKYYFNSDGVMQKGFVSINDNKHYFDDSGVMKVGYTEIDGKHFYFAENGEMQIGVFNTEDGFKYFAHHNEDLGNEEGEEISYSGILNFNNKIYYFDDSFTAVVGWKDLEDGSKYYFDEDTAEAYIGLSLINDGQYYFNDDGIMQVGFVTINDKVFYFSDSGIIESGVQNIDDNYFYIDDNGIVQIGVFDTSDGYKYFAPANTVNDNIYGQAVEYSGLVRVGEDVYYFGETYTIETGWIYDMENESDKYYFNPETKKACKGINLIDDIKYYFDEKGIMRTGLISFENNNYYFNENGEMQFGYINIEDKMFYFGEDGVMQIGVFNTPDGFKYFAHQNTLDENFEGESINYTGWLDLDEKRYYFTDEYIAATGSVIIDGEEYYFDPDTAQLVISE
# Numbers without * were called inactive; ? = inconclusive; . = not tested or not shown; + = active, no number; ! = repeats disagree.
SMILES,Y pestis TopoI,FadD28 FP inh,PfHsp40 yeast,BioA inh,PrP 5UTR inh,TcdB inh
COc1ccc(S(=O)(=O)N(C)C[C@H]2Oc3ccc(NC(=O)CCCCCC(=O)Nc4ccccc4N)cc3CC(=O)N([C@H](C)CO)C[C@H]2C)cc1,.,.,.,-2,.,-1
Cc1cccc(Nc2nc(N)nc(-c3oc4ccccc4c3C)n2)c1,21,-4,3,0,-87,2
Cn1c(=O)[nH]c(=O)c2c1[nH]c(=S)n2Cc1ccc(Cl)cc1,2,-3,1,-4,-14,14*
Cc1cccc(C(=O)NC(=S)NNC(=O)Cc2ccccc2)c1,1,0,229*,.,-15,4
CCCCCCCNC(=O)C1(CC2CC(c3cccc(Br)c3)=NO2)CCN(C(=O)OC(C)(C)C)CC1 (stereo not given),3,-4,-1,0,-1,-1
COc1ccc(C(=O)Nc2ccc3c(c2)C(=O)N(C)[C@@H]2CC[C@H](CC(=O)NCC4CC4)O[C@H]2CO3)cc1,.,.,.,9,.,16*
O=C1C=C(O)c2[nH]c(=O)ccc2C1=O,-2,1,-1,.,52,-1
CCn1c(-c2cc(-c3ccc(OC(C)C)cc3)nc3ccccc23)n[nH]c1=S,9,-3,-1,3,-68,2
O=C(CC1(O)C(=O)Nc2ccccc21)c1ccccc1 (stereo not given),-1,-2,0,-1,-20,3
Cc1ccc(S(=O)(=O)N(C)C[C@H]2OCCCC[C@H](C)Oc3ccc(NS(=O)(=O)c4ccccc4)cc3C(=O)N([C@@H](C)CO)C[C@H]2C)cc1,.,.,.,-5,.,0
CCCC(=O)Nc1ccc2c(c1)C(=O)N(C)[C@@H]1CC[C@@H](CC(=O)NCCc3ccccc3)O[C@@H]1CO2,.,.,.,-2,.,1
C[C@H]1CN([C@@H](C)CO)S(=O)(=O)c2ccc(-c3ccccc3)cc2O[C@H]1CN(C)CC1CC1,.,.,.,0,.,-1
N#Cc1ccc(-c2ccc3c(c2)[C@H]2[C@H](CCN2C(=O)CN2CCOCC2)[C@@H](CO)N3)cc1,.,.,.,.,.,1
Cn1c(-c2c(N)n(C3CCCC3)c3nc4ccccc4nc23)nc2ccccc21,-16,-2,490*,-2,-25,.
CCc1cccc2c(C(=O)CN3C(=O)NC4(CCc5ccccc54)C3=O)c[nH]c12 (stereo not given),7,33*,-1,0,-28,0
CC1C(=O)NN=C1c1ccc([N+](=O)[O-])cc1 (stereo not given),-5,0,-2,.,-8,10*
Cc1ccc(CSc2nnc(-c3ccncc3)n2CC2CCCO2)cc1 (stereo not given),-1,-3,54*,.,-28,.
COc1ccc(CNC(=O)c2ccc(Cl)c(S(=O)(=O)N3CCCCCC3)c2)cc1,17,8.7*,.,-1,.,0
Cc1cccc(NC(=O)CCOc2ccccc2)c1C,0,-2,2,0,9,0
CNC(=O)C[C@@H]1CC[C@@H]2[C@H](COc3ccc(NC(=O)C(C)C)cc3C(=O)N2C)O1,.,.,.,-1,.,.
O=C(NNC(=O)c1ccccc1OCc1ccccc1)c1ccccc1O,1,-1,3,-2,24,1
COc1cc(/C=N/NC(=O)C2COc3ccccc3O2)ccc1O (stereo not given),2,-5,-1,.,-19,14*
Cc1sc(-n2c(C)cc(/C=C3\SC(=S)NC3=O)c2C)c(C#N)c1C,8,17*,0,-1,-9,-1
C[C@H](O)C#Cc1cnc2c(c1)C(=O)N([C@@H](C)CO)C[C@@H](C)[C@H](CN(C)C(=O)Cc1ccncc1)O2,.,.,.,1,.,-1
Cc1cccc(N=C2NC(=O)/C(=C/C=C/c3ccco3)S2)c1C,-9,11*,0,.,-18,.
SMILES,Y pestis TopoI,FadD28 FP inh,PfHsp40 yeast,BioA inh,PrP 5UTR inh,TcdB inh
Cc1ccc(S(=O)(=O)N(Cc2cccc(C(F)(F)F)c2)C(=O)N2CCN(C)CC2)cc1,-11,-2,52*,-1,-27,3
CN(C)CC(=O)N[C@@H]1CC[C@@H](CCn2cc(C3CCCC3)nn2)O[C@@H]1CO,.,.,.,-1,.,0
c1ccc(CSc2ccc(-c3ccccn3)nn2)cc1,-13,-2,112*,0,-68,0
C[C@@H]1CN([C@H](C)CO)C(=O)Cc2cc(NC(=O)CCN3CCOCC3)ccc2O[C@H]1CN(C)C(=O)Nc1ccc2c(c1)OCO2,.,.,.,-1,.,-3
CN(C)c1ccc2nc3ccc(=O)cc-3sc2c1,+,?,.,1,.,0
Cc1ccc(SCCNC(=S)Nc2ccc(C)c(C)c2)cc1,-2,-1,97*,0,0,.
Cc1cc(C)c2cc(C)c3nnc(SCC(=O)NCc4ccc5c(c4)OCO5)n3c2c1,12,-1,0,-1,-6,.
CCOc1ccc(OCC(=O)Nc2cccc(S(=O)(=O)NC3=NCCC3)c2)cc1,1,-2,-1,1,0,1
O=S1(=O)CCC(NS(=O)(=O)/C=C/c2ccccc2)C1 (stereo not given),-8,0,-1,.,-6,.
Cc1[nH]n(-c2ncc(-c3ccccc3)s2)c(=O)c1C(c1ccc(Cl)cc1)C(C#N)C#N (stereo not given),-9,8.6*,-2,.,-8,2
CCc1ccc([C@@H]2CC=C(C(=O)O)[C@H](c3ccc(Cl)cc3)N2S(=O)(=O)c2ccc(C)cc2)cc1,9,-16,281*,4,-11,0
O=[N+]([O-])c1ccc(N(CCO)CCO)c2c1no[n+]2[O-],1,1,.,-50,.,4
c1ccc2sc(NC3=NCCN3)nc2c1,-3,-5,186*,.,-52,1
O=Nc1c2cc(-c3ccccc3)[nH]nc-2c2ccccc12,-3,-4,0,.,0,1
COc1ccc(S(=O)(=O)N(CC(=O)N/N=C/c2cccs2)c2cc(C)cc(C)c2)cc1OC,9,-3,48*,0,-6,1
Cc1nc2c(F)c(F)c(C(F)(F)F)c(F)c2[nH]1,2,-5,88*,-1,1,.
COc1cc(/C=N/NC(=O)CSc2ccccn2)ccc1O,0,0,1,.,0,11*
COc1ccc2cnn(CCOc3cc(C)ccc3C(C)C)c(=O)c2c1OC,20,-3,320*,.,-7,.
CC(C)CN=Cc1c(O)c([N+](=O)[O-])cc2oc3c(c12)CCCC3,-5,0,484*,.,-8,.
COc1cc(/C=N/NC(=O)C2(O)c3ccccc3-c3ccccc32)ccc1O,-5,-2,0,0,2,10*
CC(C)c1cn(CC[C@@H]2CC[C@H](N)[C@@H](CO)O2)nn1,.,.,.,-4,.,-2
Cc1c(Cc2ccccc2)c(NCCN(C)C)n2c(nc3ccccc32)c1C#N,-6,-1,171*,1,-4,1
CC(C)c1ccc(-c2nnn(CCC(=O)O)n2)cc1,9,0,0,0,73*,.
COc1ccc(NC(c2ccccc2)c2ccncc2)cc1 (stereo not given),-3,-3,1,0,-13,16*
O=C(NCCCSc1ccccc1)c1cc(Br)ccc1O,-6,-6,196*,0,-29,0
